Screens (PubChem BioAssay)
ADAM17 inh: inhibitors of human ADAM17; P78536; recombinant ADAM17, EDANS/DABCYL FRET peptide cleavage; inhibition, % at 6.95 µM; hit rate 0.83% among 370,000;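 active means inhibition above the mean of compounds lying between control limits plus 3 SD, set per campaign, cut at about 8.5% in these data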
NPR1 activator: GC-A (human) enzyme activation; P16066; HEK293 GC-A cells, cGMP TR-FRET, EC30 ANP; 0% at EC30 ANP, 100% saturating ANP; activation, % at 10 µM; hit rate 0.14% among 370,000; AID 1671463; in the data active means activation above about 40%
proKLK7 act: activates the human kallikrein-7 zymogen; hit rate 0.9% among 370,000; AID 652039; purified proKLK7, EDANS-DABCYL substrate fluorescence; 100% is mature enzyme control, 0% vehicle; activation, % at 7 µM;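 active means activation above the mean of all tested compounds plus 3 SD, computed per campaign excluding outliers beyond control limits, cut at about 13% in these data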
ADAM10 inh: inhibitors of human ADAM10; O14672; recombinant ADAM10, EDANS/DABCYL FRET peptide cleavage, 3 h; AID 720582; hit rate 0.62% among 370,000; inhibition, % at 7 µM;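 active means inhibition above a per-campaign cutoff equal to the mean of compounds falling between control-based bounds plus 3 SD, cut at about 20% in these data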
Target sequence (O14672 214-748 limits assumed): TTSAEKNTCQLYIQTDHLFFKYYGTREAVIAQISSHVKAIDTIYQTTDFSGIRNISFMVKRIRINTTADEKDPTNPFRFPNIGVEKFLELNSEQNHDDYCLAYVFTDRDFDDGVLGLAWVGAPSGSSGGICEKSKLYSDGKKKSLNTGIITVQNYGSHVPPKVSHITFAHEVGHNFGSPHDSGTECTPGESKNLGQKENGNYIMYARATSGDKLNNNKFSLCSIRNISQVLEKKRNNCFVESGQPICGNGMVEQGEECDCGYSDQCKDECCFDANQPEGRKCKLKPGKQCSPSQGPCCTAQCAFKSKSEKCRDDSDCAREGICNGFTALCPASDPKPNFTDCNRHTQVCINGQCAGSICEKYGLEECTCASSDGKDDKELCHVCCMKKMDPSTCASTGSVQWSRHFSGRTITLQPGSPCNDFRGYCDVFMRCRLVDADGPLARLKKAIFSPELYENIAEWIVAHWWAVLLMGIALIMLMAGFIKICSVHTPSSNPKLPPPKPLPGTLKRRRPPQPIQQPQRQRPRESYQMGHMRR
NPR2 activator: GC-B (human) receptor activation; P20594; HEK293-GC-B cells, CNP EC30, cGMP TR-FRET; 0% at EC30 CNP, 100% saturating CNP; activation, % at 10 µM; hit rate 0.11% among 370,000; AID 1920062;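 active means activation at 10 µM reaching about 35% in either raw or pattern-adjusted values, limit read from the data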
ADAM10 confirm: confirmation of inhibitors of human ADAM10 | shares compounds with ADAM10 inh | ADAM10 QFRET peptide cleavage, EDANS fluorescence | inhibition, % at 6.95 µM | hit rate 1% among 2,100 | AID 743208;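 active means inhibition above about 20% chosen separately for each screening run, limit read from the data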
ADAM17 counter: counter-screen for ADAM10 exosite inhibitors: inhibitors of human ADAM17 | AID 743214 | hit rate 0.5% among 2,100 | shares compounds with ADAM10 inh | ADAM17 QFRET peptide cleavage, EDANS fluorescence | inhibition, % at 6.95 µM;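 active means mean triplicate inhibition above the solvent-only control wells' mean plus 3 SD, cut at about 12% in these data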
ADAM10 counter: counter-screen for ADAM17 exosite inhibitors: inhibitors of human ADAM10 | shares compounds with ADAM17 inh | recombinant ADAM10, EDANS/DABCYL FRET peptide cleavage, 3 h | inhibition, % at 6.95 µM | hit rate 47% among 2,900;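 active means mean inhibition over the triplicate runs exceeds the activity threshold set in the earlier primary screen, cut at about 20% in these data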
ADAM17 confirm: confirmation of inhibitors of human ADAM17. hit rate 65% among 2,900. shares compounds with ADAM17 inh. inhibition, % at 6.95 µM. recombinant ADAM17, EDANS/DABCYL QFRET peptide cleavage;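 active means mean inhibition across replicates above the hit cutoff set in the primary screen, cut at about 8.5% in these data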
Of the large screens only hits and unclear results are named; the others gave an inactive call (follow-up assays come after a bar, where shown). Rows were chosen to be rich in hits. Some 2.2% of all compounds tested hit in one or more screens of this group.

CC(=NNC(=O)CSc1nnc(-c2ccc(C(C)(C)C)cc2)n1-c1ccccc1)c1cccc2ccccc12	ADAM17 inh 8.9, ADAM10 inh 23 | ADAM10 confirm inactive | ADAM17 counter inactive | ADAM10 counter inactive | ADAM17 confirm 13
O=C(NC(=S)Nc1ccc(S(=O)(=O)Nc2nccs2)cc1)c1ccc(F)c(F)c1	ADAM17 inh 11, ADAM10 inh 24 | ADAM10 confirm inactive | ADAM17 counter inactive | ADAM10 counter inactive | ADAM17 confirm inactive
CCOP(=O)(OCC)C(NC(=O)Nc1ccc(C)c(Cl)c1)c1ccccc1 (stereo not given)	none
O=C([C@@H]1C[C@H]1c1ccccc1)N1CCC(Oc2cccnc2)CC1	none
c1ccc2sc(-c3csc4c3CCNC4)nc2c1	none (no result: proKLK7 act)
COc1cc(NC(=O)c2ccccc2)c(C)cc1NC(=O)CSc1nnc(-c2ccccc2F)n1-c1ccc(C)cc1	ADAM17 inh 12, ADAM10 inh 26 | ADAM10 confirm inactive | ADAM17 counter inactive | ADAM10 counter 31 | ADAM17 confirm 18
CC(C)(C)C1CCc2nc(NC(=O)Cc3cn4ccsc4n3)sc2C1 (stereo not given)	ADAM17 inh 20, ADAM10 inh 23 | ADAM10 confirm inactive | ADAM17 counter inactive | ADAM10 counter 21 | ADAM17 confirm 9.7
Cc1ccc(S(=O)(=O)NCCc2ccncc2)cc1C	none
COc1ccc(C(O)c2nc(-c3cccc(C(C)C)c3)cs2)cc1 (stereo not given)	ADAM17 inh 11, ADAM10 inh 21 | ADAM10 confirm inactive | ADAM17 counter inactive | ADAM10 counter inactive | ADAM17 confirm 8.7
Cc1ccc(C)c(OCc2cc(C(=O)NC(c3ccccn3)C(F)(F)F)no2)c1 (stereo not given)	ADAM10 inh 21 | ADAM10 confirm inactive | ADAM17 counter inactive
O=C(NCC1CCCO1)C(c1cccs1)N(Cc1ccccc1)C(=O)c1ccc(-c2ccccc2)[nH]1 (stereo not given)	ADAM17 inh 12, ADAM10 inh 30 | ADAM10 confirm inactive | ADAM17 counter inactive | ADAM10 counter inactive | ADAM17 confirm 14
CCCN1C(=O)c2ccccc2NC1c1ccc(OC)cc1OC (stereo not given)	none
COC(=O)c1ccc(CN(c2ccc(C(=O)O)c(O)c2)S(=O)(=O)c2ccc(Cl)c([N+](=O)[O-])c2)cc1	ADAM17 inh 11, ADAM10 inh 23 | ADAM10 confirm inactive | ADAM17 counter inactive | ADAM10 counter 39 | ADAM17 confirm 23
Cc1ccccc1Nc1nc(Nc2ccccc2C)nc(SC2=NCCS2)n1	ADAM10 inh 20 | ADAM10 confirm inactive | ADAM17 counter inactive
CC(=O)Nc1ccc(OCC(C)CN2CCC(C(O)(c3ccccc3)c3ccccc3)CC2)cc1 (stereo not given)	none
O=C(Nc1cccc(Cl)c1)N1CCN2C(=O)c3ccccc3C12c1ccccc1 (stereo not given)	ADAM17 inh 11, ADAM10 inh 23 | ADAM10 confirm inactive | ADAM17 counter inactive | ADAM10 counter 20 | ADAM17 confirm 12
